Data taken from PubChem BioAssay (NCATS).
Inconclusive results are not listed. Activity calls are given as the source filed them. The call rests on the fitted dose curve; in most records, active means well fitted curve in the direction sought with a large enough effect; inconclusive means small, poorly fitted or top-dose-only effect, or another doubt; inactive means no such curve, though single readings can be large; an effect the other way counts as inactive or inconclusive.

Molecular target: Rap guanine nucleotide exchange factor 3 (Homo sapiens) (UniProt O95398)
Sequence (O95398 whole entry, looked up): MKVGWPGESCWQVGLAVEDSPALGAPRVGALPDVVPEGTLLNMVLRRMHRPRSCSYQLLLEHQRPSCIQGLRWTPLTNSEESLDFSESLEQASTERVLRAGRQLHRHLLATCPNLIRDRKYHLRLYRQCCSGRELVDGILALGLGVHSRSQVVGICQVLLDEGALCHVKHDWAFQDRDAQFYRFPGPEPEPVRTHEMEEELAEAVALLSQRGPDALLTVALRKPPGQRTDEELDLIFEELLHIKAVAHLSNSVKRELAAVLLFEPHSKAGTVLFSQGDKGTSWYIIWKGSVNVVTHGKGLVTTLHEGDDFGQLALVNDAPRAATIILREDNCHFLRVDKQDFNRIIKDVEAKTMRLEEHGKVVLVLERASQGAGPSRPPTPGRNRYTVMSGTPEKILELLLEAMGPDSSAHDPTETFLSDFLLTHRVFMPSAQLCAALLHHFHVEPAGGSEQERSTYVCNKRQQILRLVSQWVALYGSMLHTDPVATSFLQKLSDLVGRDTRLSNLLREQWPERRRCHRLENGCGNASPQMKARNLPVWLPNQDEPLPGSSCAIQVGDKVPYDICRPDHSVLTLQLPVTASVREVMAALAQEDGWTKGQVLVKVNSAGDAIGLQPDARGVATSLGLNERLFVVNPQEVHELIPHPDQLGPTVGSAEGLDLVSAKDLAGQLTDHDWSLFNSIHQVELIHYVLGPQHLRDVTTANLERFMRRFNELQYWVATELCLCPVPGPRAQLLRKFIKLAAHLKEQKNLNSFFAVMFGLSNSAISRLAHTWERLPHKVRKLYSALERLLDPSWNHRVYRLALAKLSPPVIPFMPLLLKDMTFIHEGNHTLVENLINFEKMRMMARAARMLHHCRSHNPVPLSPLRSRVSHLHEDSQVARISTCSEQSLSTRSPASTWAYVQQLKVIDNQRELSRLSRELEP
Experiment: Confirmatory qHTS for antagonist of cAMP-regulated guanine nucleotide exchange factor 3 (EPAC1) (AID 1645880); further: nearly all actives have a fitted effect of over 55% in size; further: potency means the concentration at half of the fitted maximal effect;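 on activity, negative = inhibition: plate controls were DMSO only for no effect and full effect of the ATA control for full effect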
Settings: EPAC1 Rap1B-BODIPY-GDP exchange, fluorescence; series mostly up to 115 µM; activity, negative = inhibition: at the top concentration
Outline: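 Nucleotide exchange uses 100 nM EPAC1, 250 nM RAP1B-BODIPY-GDP and 50 uM GDP, with compounds in a concentration-titration series. After 5 min at room temperature, fluorescence (480 nm ex/540 nm em) is read every 5 min for 30 min. Data are normalized to control ATA and DMSO.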

| SMILES | activity, negative = inhibition | Potency |
| --- | --- | --- |
| CC1Sc2ccc(C(=O)OCc3ccccc3Cl)cc2NC1=O (stereo not drawn) | -21.6% (inactive) | – |
| CC(C)N(C(=O)Nc1ccc2nsnc2c1)C(C)C | – | 22.4 µM (active) |
| CCOC(=O)[C@H](CCc1ccccc1)N[C@@H](C)C(=O)N1[C@@H](C(=O)O)C[C@@H]2CCC[C@@H]21 | 4.43% [at 62.4 µM] (inactive) | – |
| Cc1ccc(S(=O)(=O)N2[C@@H](CO)CO[C@H]2CC(=O)c2ccc(F)cc2)cc1 | -26.3% (inactive) | – |
| Cc1cc(C)cc(NC(=O)c2sc3nc(-c4ccccc4)cn3c2C)c1 | -19.6% (inactive) | – |
| CN1CC(O)C2=CC(=O)C(=O)C=C21 (stereo not drawn) | – | 2.8 µM (active) |
| COC(=O)c1cc(Br)c(=O)n(CCC2=CCCCC2)c1 | -23.1% (inactive) | – |
| O=c1c2ccccc2oc2ccc(Oc3ccccc3)cc12 | -13.3% (inactive) | – |
| COC(=O)c1cn(C(=O)c2ccc(OC)cc2)c2ccccc12 | -15.1% (inactive) | – |
| COc1ccc(CNC(=O)[C@@H]2CC=C[C@@H]3CCN(Cc4ccccc4)C(=O)[C@@H]32)cc1 | -11.9% (inactive) | – |
| Cc1cc(C)c2nccc(/C=C/c3ccc(N(C)C)cc3)c2c1 | -4.06% (inactive) | – |
| O=C(Nc1ccc(Cl)cc1)N[C@@H]1CC[C@H](CCNS(=O)(=O)c2ccccc2F)O[C@@H]1CO | -37.5% (inactive) | – |
| COc1ccccc1NC(=O)Nc1nc(CC(=O)Nc2ccc(N(C)C)cc2)cs1 | -25.4% (inactive) | – |
| CCOC(=O)C1CCCN(c2cc(=O)n(C3CCCCC3)c(=O)[nH]2)C1 (stereo not drawn) | -2.08% (inactive) | – |
| O=C(COC(=O)/C=C/c1cccc(C(F)(F)F)c1)NC(=O)NC1CCCC1 | -21.5% (inactive) | – |
| O=C(O)c1cc(-c2ccc(-c3c(-c4ccc5c(c4)OCO5)noc3-c3ccsc3)cc2)nc2ccccc12 | – | 75.7 µM (active) |
| COc1ccccc1N1CCN(c2ccc3c(c2)S(=O)(=O)c2cccc(C(=O)NCC4CC4)c2C3=O)CC1 | -24.7% (inactive) | – |
| CCOC(=O)N1CCC(N2CCOc3ccc(CN4CCC(O)(c5cccnc5)CC4)cc3C2)CC1 | -7.21% (inactive) | – |
| Cn1c(O)c(N=NC(=O)c2ccccc2O)c2ccccc21 | – | 53.6 µM (active) |
| COc1ccc(OC)c2c(/C=C/c3c(C)[nH]c4ccccc34)ccnc12 | -14.6% (inactive) | – |

| SMILES | activity, negative = inhibition | Potency |
| --- | --- | --- |
| COc1ccc(C2CN=NC23CCc2ccccc2C3=O)cc1 (stereo not drawn) | -19.1% (inactive) | – |
| COc1ccc(CCn2c(=N)c(S(=O)(=O)c3ccc(C)cc3)cc3c(=O)n4ccccc4nc32)cc1 | – | 79.4 µM (active) |
| C/C=C(\C)C(=O)OC1C(OC(=O)C2(C)OC2C)c2cc3ccc(=O)oc3cc2OC1(C)C (stereo not drawn) | -19.5% (inactive) | – |
| COc1cc(CCN(C(=O)c2cccc(S(C)(=O)=O)c2)C(CCc2ccccc2)c2nc3ccccc3[nH]2)cc(OC)c1 (stereo not drawn) | -61.2% (inactive) | – |
| CC/C(=C/c1ccccc1OC)c1cc(-c2ccccc2)cc2oc3ccccc3c12 | -5.51% (inactive) | – |
| CCc1ccccc1NC(=O)c1oc(=O)c2ccccc2c1-c1ccccc1 | -22.7% (inactive) | – |
| O=C1[C@H](Cc2ccccc2)NCCCC[C@H](c2ccco2)N1Cc1ccccc1 | -9.76% (inactive) | – |
| CCc1ccc([C@@H]2CC=C(C(=O)O)[C@H](c3ccc(Br)cc3)N2S(=O)(=O)c2ccc(C)cc2)cc1 | – | 17.8 µM (active) |
| Cc1[nH]c2ccccc2c1/C=C/c1ccnc2ccccc12 | -12.4% (inactive) | – |
| CCCCN(C(=O)CSc1n[nH]c(-c2ccc(C)cc2)n1)c1c(N)n(CCCC)c(=O)[nH]c1=O | -28.2% (inactive) | – |
| COc1ccc(-c2nc3cc(C)ccc3cc2CN(C(=O)c2cccs2)C2CC2)cc1OC | -9.59% (inactive) | – |
| Cc1cccc(NC(=O)CC2Nc3cccc4cccc(c34)NC2=O)c1 (stereo not drawn) | – | 75.7 µM (active) |
| Cc1nc2ccccc2c(=O)n1/N=C/c1ccccc1O | – | 35.5 µM (active) |
| COc1cccc(-c2nc3cc(SC)ccc3cc2CN(C(=O)c2sccc2C)C2CC2)c1 | -7.61% (inactive) | – |
| Cc1ccc(S(=O)(=O)N2[C@@H](c3cccc(Cl)c3)C(C(=O)O)=CC[C@H]2c2ccc(C(C)C)cc2)cc1 | – | 67.5 µM (active) |
| C=CCn1c(N)c(S(=O)(=O)c2cccs2)c2nc3ccccc3nc21 | – | 33.8 µM (active) |
| CN(CC(=O)O)c1ccc(/C=C/c2ccnc3ccccc23)cc1 | -19.1% (inactive) | – |
| COc1cccc(-c2nc3cc(SC)ccc3cc2CN(C(=O)c2csc(C)n2)C2CC2)c1 | -15.3% (inactive) | – |
| COC(=O)c1cc(CNC(=O)c2ccccn2)cc(NC(=O)c2ccccc2OC)c1 | -13.7% (inactive) | – |

Molecular target: Rap guanine nucleotide exchange factor 3 (Homo sapiens) (UniProt O95398)
Experiment: Confirmatory qHTS for agonist of cAMP-regulated guanine nucleotide exchange factor 3 (EPAC1) (AID 1645881);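 further: EPAC1 catalysed release of BODIPY-GDP from Rap1B seen as fluorescence loss; 100% = effect of cAMP agonist control; nearly all actives have a fitted effect of over 75% in size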
Settings: EPAC1 Rap1B BODIPY-GDP exchange fluorescence; series mostly up to 154 µM; activation: at the top concentration

| SMILES | activation |
| --- | --- |
| CC1Sc2ccc(C(=O)OCc3ccccc3Cl)cc2NC1=O (stereo not drawn) | 7.03% (inactive) |
| CC(C)N(C(=O)Nc1ccc2nsnc2c1)C(C)C | 11.2% (inactive) |
| CCOC(=O)[C@H](CCc1ccccc1)N[C@@H](C)C(=O)N1[C@@H](C(=O)O)C[C@@H]2CCC[C@@H]21 | 7.06% [at 83.5 µM, 100% = cAMP control response] (inactive) |
| Cc1ccc(S(=O)(=O)N2[C@@H](CO)CO[C@H]2CC(=O)c2ccc(F)cc2)cc1 | 6.57% (inactive) |
| Cc1cc(C)cc(NC(=O)c2sc3nc(-c4ccccc4)cn3c2C)c1 | 11.7% (inactive) |
| CN1CC(O)C2=CC(=O)C(=O)C=C21 (stereo not drawn) | -2.8% (inactive) |
| COC(=O)c1cc(Br)c(=O)n(CCC2=CCCCC2)c1 | 3.44% (inactive) |
| O=c1c2ccccc2oc2ccc(Oc3ccccc3)cc12 | 8.55% (inactive) |
| COC(=O)c1cn(C(=O)c2ccc(OC)cc2)c2ccccc12 | 28.9% (inactive) |
| COc1ccc(CNC(=O)[C@@H]2CC=C[C@@H]3CCN(Cc4ccccc4)C(=O)[C@@H]32)cc1 | -0.112% (inactive) |
| Cc1cc(C)c2nccc(/C=C/c3ccc(N(C)C)cc3)c2c1 | 20.8% (inactive) |
| O=C(Nc1ccc(Cl)cc1)N[C@@H]1CC[C@H](CCNS(=O)(=O)c2ccccc2F)O[C@@H]1CO | 14.4% (inactive) |
| COc1ccccc1NC(=O)Nc1nc(CC(=O)Nc2ccc(N(C)C)cc2)cs1 | 12.4% (inactive) |
| CCOC(=O)C1CCCN(c2cc(=O)n(C3CCCCC3)c(=O)[nH]2)C1 (stereo not drawn) | 15.5% (inactive) |
| O=C(COC(=O)/C=C/c1cccc(C(F)(F)F)c1)NC(=O)NC1CCCC1 | -11.7% (inactive) |
| O=C(O)c1cc(-c2ccc(-c3c(-c4ccc5c(c4)OCO5)noc3-c3ccsc3)cc2)nc2ccccc12 | -12.2% (inactive) |
| COc1ccccc1N1CCN(c2ccc3c(c2)S(=O)(=O)c2cccc(C(=O)NCC4CC4)c2C3=O)CC1 | -3.28% (inactive) |
| CCOC(=O)N1CCC(N2CCOc3ccc(CN4CCC(O)(c5cccnc5)CC4)cc3C2)CC1 | 3.43% (inactive) |
| Cn1c(O)c(N=NC(=O)c2ccccc2O)c2ccccc21 | 9.43% (inactive) |
| COc1ccc(OC)c2c(/C=C/c3c(C)[nH]c4ccccc34)ccnc12 | -0.113% (inactive) |

| SMILES | activation |
| --- | --- |
| COc1ccc(C2CN=NC23CCc2ccccc2C3=O)cc1 (stereo not drawn) | 10.9% (inactive) |
| COc1ccc(CCn2c(=N)c(S(=O)(=O)c3ccc(C)cc3)cc3c(=O)n4ccccc4nc32)cc1 | -108% (inactive) |
| C/C=C(\C)C(=O)OC1C(OC(=O)C2(C)OC2C)c2cc3ccc(=O)oc3cc2OC1(C)C (stereo not drawn) | -9.47% (inactive) |
| COc1cc(CCN(C(=O)c2cccc(S(C)(=O)=O)c2)C(CCc2ccccc2)c2nc3ccccc3[nH]2)cc(OC)c1 (stereo not drawn) | 6.57% (inactive) |
| CC/C(=C/c1ccccc1OC)c1cc(-c2ccccc2)cc2oc3ccccc3c12 | 4.67% (inactive) |
| CCc1ccccc1NC(=O)c1oc(=O)c2ccccc2c1-c1ccccc1 | 11.7% (inactive) |
| O=C1[C@H](Cc2ccccc2)NCCCC[C@H](c2ccco2)N1Cc1ccccc1 | 13.1% (inactive) |
| CCc1ccc([C@@H]2CC=C(C(=O)O)[C@H](c3ccc(Br)cc3)N2S(=O)(=O)c2ccc(C)cc2)cc1 | -16.2% (inactive) |
| Cc1[nH]c2ccccc2c1/C=C/c1ccnc2ccccc12 | 3.93% (inactive) |
| CCCCN(C(=O)CSc1n[nH]c(-c2ccc(C)cc2)n1)c1c(N)n(CCCC)c(=O)[nH]c1=O | -2.79% (inactive) |
| COc1ccc(-c2nc3cc(C)ccc3cc2CN(C(=O)c2cccs2)C2CC2)cc1OC | 2.18% (inactive) |
| Cc1cccc(NC(=O)CC2Nc3cccc4cccc(c34)NC2=O)c1 (stereo not drawn) | -15.4% (inactive) |
| Cc1nc2ccccc2c(=O)n1/N=C/c1ccccc1O | 5.93% (inactive) |
| COc1cccc(-c2nc3cc(SC)ccc3cc2CN(C(=O)c2sccc2C)C2CC2)c1 | 3.35% (inactive) |
| Cc1ccc(S(=O)(=O)N2[C@@H](c3cccc(Cl)c3)C(C(=O)O)=CC[C@H]2c2ccc(C(C)C)cc2)cc1 | -20% (inactive) |
| C=CCn1c(N)c(S(=O)(=O)c2cccs2)c2nc3ccccc3nc21 | 5.54% (inactive) |
| CN(CC(=O)O)c1ccc(/C=C/c2ccnc3ccccc23)cc1 | -1.16% (inactive) |
| COc1cccc(-c2nc3cc(SC)ccc3cc2CN(C(=O)c2csc(C)n2)C2CC2)c1 | 4.1% (inactive) |
| COC(=O)c1cc(CNC(=O)c2ccccn2)cc(NC(=O)c2ccccc2OC)c1 | -0.857% (inactive) |
